KLF5 inh – KLF5 expression inhibitors, primary screen, DLD-1 cells, luminescence; DLD-1 KLF5 promoter-luciferase reporter; inhibition, % at 5 µM; hit rate 0.23% among 290,000; AID 1700, 2009;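 active = inhibition above a per-plate limit of that plate's mean compound inhibition plus 3 SD, cut at about 60% in these data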;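 note: 0% = DMSO wells and 100% = LY294002 at 200 µM; higher means less KLF5 promoter-driven luciferase light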
APP 5UTR inh – inhibitors of APP translation via 5'UTR reporter, primary screen, APP 5'UTR luciferase, SH-SY5Y cells; SH-SY5Y APP 5'UTR-luciferase reporter, luminescence; inhibition, % at 2 µM; hit rate 0.82% among 190,000; AID 1285, 2008;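 active = inhibition above a set limit, derived from the sample mean plus 3 SD, cut at about 45% in these data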
BaF3 tox – parental Ba/F3 cell viability inhibition, counter-screen for JAK2V617F inhibitor project, murine pro-B, CellTiter-Glo luminescence. CellTiter-Glo ATP luminescence. inhibition, % at 5.6 µM. hit rate 1.1% among 220,000. AID 1486, 2009;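 active = inhibition above a per-campaign cutoff, the mean inhibition of all tested compounds plus 3 SD, cut at about 27% in these data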;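 note: 0% = DMSO wells and 100% = JAK Inhibitor I control wells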
IEC-6 tox – cytotoxicity in IEC-6 intestinal epithelial cells, primary screen, cytotoxicity control for KLF5 inhibitor project, cell-based, luminescence; IEC-6 cytotoxicity, luminescence viability; inhibition, % at 5 µM; hit rate 0.78% among 290,000; in the data active = inhibition above about 22%;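 note: 0% = plate median of test compound wells and 100% = cytotoxic reference compound wells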
Ba/F3 V617F tox – reduced viability of JAK2V617F-dependent Ba/F3 cells, primary screen, JAK2V617F inhibitor project, cell-based, Ba/F3 EpoR-JAK2V617F, luminescence | hit rate 1.1% among 220,000 | inhibition, % at 5.6 µM | AID 1446, 2008 | ATP luminescence;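 active = inhibition above the campaign mean plus 3 SD over all tested compounds, cut at about 24% in these data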;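 note: cytokine-independent growth of Ba/F3 cells driven by EpoR plus mutant JAK2; 0% = DMSO-treated cells and 100% = JAK inhibitor I control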
aSyn 5UTR inh – MLPCN primary screen, SNCA 5' untranslated region. alpha-synuclein 5'UTR reporter, inhibitor activity. inhibition, % (tested at 7.5 µM). hit rate 0.82% among 300,000; in the data active = inhibition above about 60%;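 note: H4 neuroglioblastoma cells stably carrying SNCA 5'UTR luciferase fusion; 0% = DMSO wells and 100% = positive control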
Active calls of the source: *; ? = inconclusive; / = no result shown. Sampled rows, rich in hits. Any-hit rate of the full collection: about 2.2%.

SMILES	KLF5 inh	APP 5UTR inh	BaF3 tox	IEC-6 tox	Ba/F3 V617F tox	aSyn 5UTR inh
NS(=O)(=O)c1ccc(N=Nc2c(O)ccc3ccccc23)cc1	-49	9	9	4	2	0
Cc1[nH]c(C)c(S(=O)(=O)NCc2ccc(OC(C)C)cc2)c1C(=O)N1CCCC1	-14	/	/	5	/	11
Cc1ccc2nc(N(CCCN(C)C)C(=O)c3cc(-c4cccs4)nc4ccccc34)sc2c1	-16	/	/	7	/	67*
Cc1ccccc1OC(C)C(=O)Nc1ccc2c(c1)OCCO2 (stereo not given)	-55	/	/	1	/	-71
CN1CCN(Cc2cc(Cl)c3cccnc3c2OC(=O)c2cccs2)CC1	-9	4	10	8	1	-11
O=C(Nc1nnc(SCC(=O)N2CCCC2)s1)C1CC(=O)N(c2ccccc2)C1 (stereo not given)	-6	/	/	6	/	5
COc1ccc(OC)c(Nc2cc(C)nc3ccc(C)cc23)c1	/	/	/	/	/	63*
COc1ccc(-n2nc3c(N4CCC(C(=O)NCc5cccc(C)c5)CC4)nnc(C)c3c2C)cc1	17	/	/	9	/	70*
COc1ccc(C(=O)N2CCN(c3cccc(Cl)c3)CC2)cc1	-5	-12	3	8	-1	-4
C=CCn1c(C)c(/C=C/c2cc[n+](C)cc2)c2ccccc21	-5	/	/	8	/	22
O=C(C1CCC(=O)N(C2CCCC2)C1)N1CCN(Cc2cccc(F)c2)CC1 (stereo not given)	8	/	/	4	/	-4
Cc1ccc(Sc2cnccc2C#N)cc1	-1	/	/	6	/	-10
O=c1cc(-c2c(F)c(F)c(F)c(F)c2F)oc2c(F)c(F)c(F)c(F)c12	-33	97*	1	0	-2	-12
CCN(CC)CCSc1nnc2c3cc(C)ccc3n(Cc3ccccc3)c2n1	-31	/	33*	2	25*	-34
C/C(Cl)=C\C[N+](C)(C)CC(=O)OCCc1ccccc1	-32	/	-3	-7	0	13
CSc1ccc(CCNS(=O)(=O)c2csc(C(N)=O)c2)cc1	-37	/	/	-6	/	-2
CC(=O)N1CCN(C(=O)CSc2cc(C)c(Br)cc2C)CC1	2	/	/	1	/	5
CC(C)(C)C(=O)Cn1ncc(N2CCCC2)c(Br)c1=O	-74	-39	3	-7	-4	-72
O=C(/C=C/c1cccnc1)/C=C/c1cccnc1	5	/	103*	49*	95*	/
CCOc1ccc(N2C(=O)C3C4C=CC([C@H]5CC45)[C@@H]3C2=O)cc1 (stereo not given in full)	-32	/	/	-4	/	-20
C=CC(C)(C)c1c(O)c(CC=C(C)C)c(O)c2c(=O)c3ccc(O)c(O)c3oc12	/	/	/	/	/	73*
O=C(CSc1nnc(-c2ccc(Br)cc2)o1)Nc1cccc2ccccc12	-1	-3	3	-2	-1	/
CN1CCN(C(c2ccc(C(F)(F)F)cc2)c2ccc3cccnc3c2O)CC1 (stereo not given)	48	/	/	2	/	46
Oc1ccccc1N=Nc1ccccc1O	61	83*	3	-3	6	?
O=C(NCc1ccco1)c1ccc(Cn2c(=O)c3ccccc3n(Cc3cccc(Cl)c3)c2=O)cc1	-9	1	3	2	-1	64*
SMILES	KLF5 inh	APP 5UTR inh	BaF3 tox	IEC-6 tox	Ba/F3 V617F tox	aSyn 5UTR inh
Cc1cc(C)n(-c2nc(NCCN(C)C)c3c4c(sc3n2)CCCC4)n1	-25	/	-4	10	4	116*
O=C(CCl)Nc1ccc(-c2ccccc2)cc1	-31	23	3	-5	19	-20
Cc1ccc(OCCN2CCN(c3ncnc4sc(C)c(C)c34)CC2)cc1	-9	/	28*	4	9	-4
CCCn1c2c(c(O)c(C(=O)Nc3nc4ccccc4s3)c1=O)CCCC2	-21	-6	81*	5	5	-17
O=C(N/N=C/c1ccc(Br)s1)c1ccc([N+](=O)[O-])cc1	-32	36	0	1	-3	84*
COc1ccccc1NC(=O)c1ccccc1C(=O)Nc1ccccc1OC	13	/	/	4	/	-9
CC(=O)Nc1ccc(/C(C)=N/NC(=O)c2ccc(F)cc2)cc1	-26	2	6	-1	0	-40
COc1ccccc1/C=C/C(=O)OCC(=O)Nc1cc(C(F)(F)F)ccc1N1CCOCC1	-4	61*	1	-2	-2	-1
Cc1[nH]nc2nc(SCC(=O)NCCC3=CCCCC3)n(-c3ccc(Br)cc3)c(=N)c12	-1	/	/	7	/	75*
O=C(c1ccc2nc(Cc3cccc(Cl)c3)oc2c1)N1CCC[C@H]1CO	-25	/	/	0	/	-10
O=C(c1ccc(F)cc1)N(C(=O)c1ccc(F)cc1)c1ncccn1	-32	71*	2	-1	-2	8
COc1ccc(C2CC(=O)N3C(=C2C#N)SCC3(O)c2ccccc2)cc1 (stereo not given)	1	-20	-1	5	-5	23
Nc1ccc2oc(-c3cccc4ccccc34)nc2c1	-16	49*	6	10	0	71*
CCOc1ccc(S(=O)(=O)NCCC(=O)OCC(=O)Nc2cc(C)on2)cc1	0	/	-1	-1	-5	-3
CCCOc1ccc(S(=O)(=O)n2cc(Br)c(=O)[nH]c2=O)cc1	-3	2	12	-2	6	15
O=C(c1ccc2c(c1)N(Cc1ccccc1)C(=O)CS2)N1CCOCC1	-9	-8	-1	-4	-4	10
COc1ccc(/C=N/Nc2cc(C)nc3ccc(OC)cc23)c(OC)c1	-25	/	/	-1	/	117*
COc1cc(CC(=O)N(C)CC(=O)Nc2cc(C)ccc2C)cc(OC)c1OC	-6	/	/	0	/	3
CCOC(=O)c1[nH]c(C)c(C(=O)OCC(=O)N2CCc3ccccc32)c1C	-14	46*	5	0	1	33
COc1cc(OC)cc(C(=O)NNC(=O)C(=O)Nc2cc(OC)c(Cl)cc2OC)c1	21	/	/	14	/	6
CC(=O)N(c1ccccc1C)C1CCCC1	-55	-10	4	1	2	-3
O=C(NCC(c1cccs1)N1CCOCC1)c1ccc(Cl)cc1 (stereo not given)	/	/	/	/	/	-100
CCCCC(=O)NC(c1ccc(Cl)cc1Cl)c1ccc2cccnc2c1O (stereo not given)	45	/	/	7	/	92*
CCCN1CCC(NC(=O)Nc2cc(Cl)ccc2OC)CC1	3	0	90*	5	1	1
N=c1c2c(n(Cc3ccccc3)c3c1CCC3)CCC2	25	-10	60*	4	62*	27
CCOc1ccc(NC(=O)CN2CCN(CC(=O)Nc3ccc(C(N)=O)cc3)CC2)cc1	-16	/	/	5	/	-26
